Pf Dd2 inh = inhibitors of Plasmodium falciparum Dd2 growth; AID 1347417; actives 4.3% (n = 120,000); P. falciparum Dd2 growth, SYBR Green, 72 h; Potency, µM (highest dose often 28.9 µM), without a hit: at the highest dose activity, negative = inhibition, most hits filed as inhibitors; active = well fitted inhibition curve with a large enough effect;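 also: plate controls were DMSO vehicle for no effect and reference drug for full effect; nearly all actives have a fitted effect of over 65% in size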
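Readout: SYBR Green fluorescence, 485 nm excitation, 535 nm emission, after ~16 h lysis at 37C. Before that, Dd2-infected red cells (2.5% hematocrit) grew 72 h with compound, 29 uM top final concentration.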
An asterisk follows results filed as active; i = inactive; [ ] = another dose, or the depositor's remark. The sample as a whole holds a higher share of hits than the screen did. Potency is read from the fitted curve at half-maximal effect.

SMILES	Pf Dd2 inh
CCS(=O)(=O)N1C[C@@H](Oc2cccnc2)C[C@H]1C(=O)N1CCCC1	54%
Cc1ccc(/C=C(\C#N)C(=O)Nc2cccc(Cl)c2)o1	-9%
CCN1CCN(c2oc(-c3ccc(COc4ccccc4C)o3)nc2C#N)CC1	-14%
CCOC(=O)C1CCN(C(=O)C2CCN(C3=NS(=O)(=O)C(c4ccc(C)c(C)c4)=C3C)CC2)CC1	4µM*
CCOc1ccc2c(c1)c(=O)c(S(=O)(=O)c1ccc(F)cc1)cn2CC(=O)Nc1ccccc1C	i
COC1CCOC2(CCN(C(=O)CCc3ccccc3)CC2)C1 (configuration not stated)	-1%
CCOC(=O)c1ccc(CNC(=O)N2CCC3(CC2)CN(c2ccccc2)C3=O)cc1	-27%
OC1(c2csc(CN3CCN(c4ccccn4)CC3)n2)CCNCC1	2%[44.1 µM]
CCC(=O)Nc1ccc2nc(SCCOc3cccc(C)c3)sc2c1	i
CCOCCN1C(=O)COC[C@@H]1[C@H](O)c1ccc(NC(=O)COc2ccccc2)cc1	-25%[44.1 µM]
COc1ccccc1OCc1nc2c(n1Cc1ccccc1)C(=O)N(CC1CC1)CCN2	i
CCOc1ccc(-c2cnc(-c3cnc(CC)nc3)[nH]2)cc1OCC	10µM*
COc1cccc(CNC(=O)C2Cn3cccc3C(=O)N2CC(C)C)c1OC (configuration not stated)	-6%
COc1cc(CNC2CCCCC2)ccc1OCC(O)CN1CCSCC1 (configuration not stated)	-14%
COc1cc(NC(=O)Cn2ccn(Cc3ccccc3OC)c(=O)c2=O)cc(OC)c1	34%
COc1ccccc1NC(=O)c1sc2nc3c(cc2c1N)CCCCCC3	i
Cc1ccc(CCNC(=O)CN(c2ccc(C)cc2)S(=O)(=O)c2c(C)noc2C)cc1	11%
O=C(Nc1cccc(-c2nnc3n2CCCC3)c1)Nc1ccccc1F	8%
COC(=O)N1CCCC(c2nn(-c3cccc(Cl)c3)c(=O)[nH]2)C1 (configuration not stated)	-2%
CC(C)N1C(=O)C2(CCCC2)C1C(=O)N1CCC(N2CCCCC2)CC1 (configuration not stated)	-24%
Cc1c(CN(C)Cc2cccc3ncccc23)c(=O)n(-c2ccccc2)n1C	-4%
CN1C(=O)CC(C(=O)O)C12CCN(Cc1cnn(-c3ccc(F)cc3)c1)CC2 (configuration not stated)	-3%
Cc1ccc(CNC(=O)c2ccc(Nc3nc4ccccc4n4nnnc34)cc2)cc1	-3%
CS(=O)(=O)c1ccc(OC[C@H]2C[C@@H](NC(=O)c3cccnc3)[C@H](O)[C@@H]2O)cc1	i
O=C(Cn1cccc1-c1nc(-c2ccc(F)cc2)no1)Nc1cccc(F)c1	-4%
SMILES	Pf Dd2 inh
O=C(c1ccc(C(F)(F)F)cc1)N1CCC(Oc2ncccc2C(=O)N2CCCCC2)C1 (configuration not stated)	-27%
COc1ccc(CNC(=O)C2(c3ccc(NC(C)=O)cc3)CCC2)cc1	-15%
COc1ccc(Cn2c(C(=O)O)c(CNC3CCCCC3)c3ccc(C)cc32)cc1	-18%
COc1ccc(-c2nc3sc(CCNC(=O)c4ccc(C(C)(C)C)cc4)c(C)n3n2)cc1	1.1µM*
Cc1ccsc1CN1CCOc2cc([S+](=O)([O-])Nc3ccccc3)ccc2C1	-10%[44.1 µM]
CCNC(=O)N1CC(Oc2ccccc2-c2nc(-c3cnccn3)no2)C1	-26%
Cc1ccc(-n2c(-c3ccco3)nc3c(cnn3-c3ccc(C)cc3)c2=O)cc1	11µM*
COCCN1C(=O)c2ccccc2C(C(=O)Nc2ccc3c(c2)OCCO3)C12CCCC2 (configuration not stated)	-23%
Cc1nnc(NC(=O)NCCn2nc(-c3ccccc3)ccc2=O)s1	-12%
O=C(N1CCC2(CC1)CC(Cc1nc(-c3cccnc3)no1)CCO2)C1(c2ccccc2)CC1 (configuration not stated)	7.9µM*
CCOc1ccc(C(=O)NC2CCCN(c3cc(-c4ccc(OC)cc4)[nH]n3)C2)cc1 (configuration not stated)	i
CCCNC(=O)c1ccc2c(c1)N=C(CCC)c1ccccc1S2	i
COc1ccc(CN[C@H]2C[C@H]3C(=O)NC[C@@H](CCC(=O)NCc4ccccc4)N3C2)cc1	i
COc1cccc(-c2cc3c(ccn3C)c(C(=O)NCc3c(C)cc(C)[nH]c3=O)n2)c1	10µM*
CCc1cc(=O)n(CC(=O)N2CCN(c3ccccc3OC)CC2)c(-c2ccccc2)n1	-22%
O=C(CCNC(=O)c1cnccn1)NC1CCCc2c1[nH]c1ccc(F)cc21 (configuration not stated)	-9%
CSc1ccc(NC(=O)c2cc(-c3ccc[nH]3)n[nH]2)cc1	13µM*
COC1CCN(c2ccc(-c3nc(COc4ccccc4)no3)cn2)CC1	i
O=C(CN1C(=O)NC2(CCCCC2)C1=O)Nc1ccc(Br)cc1F	24%
N#Cc1ccc(CN2CC(CNC(=O)Nc3ccccc3)C3(C2)CN(c2ccccc2)C3)cc1 (configuration not stated)	i
CCCNC(=O)N1CCC(N2CC3CC(C2)[C@H]2CCCC(=O)N2C3)CC1 (some centres not stated)	-21%
COc1cc2c(cc1OC)C(CNC(=O)C1CCCC1)N(C(=O)Nc1cccc(C)c1)CC2 (configuration not stated)	11µM*
O=C1NCN(Cc2ccc(Cl)cc2)C12CCN(Cc1ccncc1)CC2	i
O=C1NC2(CCCN(Cc3cccnc3)C2)COc2ccccc21 (configuration not stated)	i
O=C(C1CCCC1)N1CCC2(CC1)CC(c1cccnc1)=NO2	-14%
SMILES	Pf Dd2 inh
COc1ccc(CC(=O)N[C@H]2[C@H](O)[C@H](O)C[C@@H]2c2ccc(N3CCOCC3)nc2)cc1	-29%[44.1 µM]
CCc1cccc2c(C(CC(=O)NC(C)CC)c3ccc(OC)c(OC)c3)c[nH]c12 (configuration not stated)	-4%
COc1cccc(CN2CC[C@@]3(O)CCNC[C@H]3C2)c1OCCCn1ccnc1	4µM*
CCOC(=O)c1ccc(NC(=O)CC2Sc3ccc(C(F)(F)F)cc3NC2=O)cc1 (configuration not stated)	40%[0.594 µM]
COc1ccccc1-c1noc(-c2ccc(N3CCN(c4ccccc4)CC3)c([N+](=O)[O-])c2)n1	10µM*
COc1ccc(N2CCN(C(=O)CSc3nc(-c4ccc(C(C)C)cc4)no3)CC2)cc1	0.28µM*
CCCNC(=O)C(NC(=O)c1cccc(OC)c1)C1CCN(C(=O)c2cccc(OC)c2)CC1 (configuration not stated)	-4%
CC(C)c1ccc(CNC(=O)CCC2CCN(C(=O)c3ccccc3F)CC2)cc1	-3%

Source: PubChem BioAssay (National Center for Advancing Translational Sciences (NCATS))
